# Measured values taken from PubChem BioAssay (NCI).
# The panel holds about 79,000 compounds, 15% with a hit somewhere; the sample as a whole holds those more often. Values without a mark were called inactive. Calls of active or inactive are those of the source. Cut-off read from the data, not from the text of the source: active = growth inhibition above about 70%; inactive = the rest.
# Assay: NCI Yeast Anticancer Drug Screen. Data for the sgs1 mgt1 strain (AID 161);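 note: 0% = growth of cultures given vehicle only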
# Conditions: S. cerevisiae sgs1 mgt1 strain, at 50.0 µM, active compounds read high
# Outline: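 Read-out: growth inhibition vs vehicle controls. Cells: mutant yeast strain deficient in DNA damage repair.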
row,SMILES,growth inhibition
1,O=S(=O)(/C=C/c1ccc(Cl)cc1Cl)Cc1ccccc1CS(=O)(=O)/C=C/c1ccc(Cl)cc1Cl,-27.6%
2,Cc1c2ccccc2c(CN2CC(O)CC2C(=O)O)c2ccccc12 (stereo unspecified),63%
3,CC(CCC(=O)O)(CCC(=O)O)[N+](=O)[O-],12.2%
4,CCCCCCCCCCCCCCCC(=O)NOCc1cscn1,-3.25%
5,COC(=O)c1ccc(C(=O)OC)c(N)c1,-1.85%
6,CCCCCCN(CCCCCC)CC(O)c1c(Cl)ccc2ccccc12 (stereo unspecified),99.3% (active)
7,CCS(=O)(=O)CCNC(=O)NS(=O)(=O)c1ccc(C)cc1,-11.8%
8,O=C1CN(C=C2C(=O)NC(=O)NC2=O)C(=S)N1,-43%
9,NC(=O)c1[nH]c(COCCO)nc1N,14%
10,CC(=O)SC1CC(=O)OC1=O (stereo unspecified),7.1%
11,CSC1NC(c2ccc(Cl)cc2)=C(C#N)C(=O)N1C1OCC(OC(C)=O)C(OC(C)=O)C1OC(C)=O (stereo unspecified),-24.2%
12,Cc1ccc(C)c(NC(=O)NC(C)C)c1,5.45%
13,Cc1ccc(N=Nc2cc(C)c(N)cc2N)c(S(=O)(=O)O)c1,-16.4%
14,CN(C)CC1CCC(CN(C)C)C1=NO (stereo unspecified),-4.1%
15,CC(C)C(=O)NCc1ccccc1Sc1ccccc1CNC(=O)C(C)C,-18.5%
16,CCOC(=O)N1CN(C(=O)OCC)CN(C(=O)OCC)C1,9.45%
17,OCC1(CO)CCCO1,-10.4%
18,CCCCOP(=O)(OCCCC)/C(C#N)=C/c1ccc(C)o1,-4.85%
19,CN1CCCC2C3=CC=C4CC(O)CCC4(C)C3CCC21C (stereo unspecified),34.9%
20,c1ccc(C(Sc2ncnc3nc[nH]c23)c2ccccc2)cc1,-3.85%
21,C=CCOc1ccc2cc(Br)ccc2c1,6.3%

# Assay: NCI Yeast Anticancer Drug Screen. Data for the cln2 rad14 strain (AID 165);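 note: 0% = growth equal to vehicle treated cultures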
# Conditions: S. cerevisiae cln2 rad14 strain, at 50.0 µM, active compounds read high
# Outline: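 Compounds are applied to the cln2 rad14 yeast strain, and growth is then compared with that of vehicle-treated cultures to give inhibition.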
row,SMILES,growth inhibition
1,CC(=O)Oc1ccccc1C#CC(=O)O,-1.2%
2,COc1ccc(C(O)(CCN2CCOCC2)c2ccc3c(c2)OCO3)cc1 (stereo unspecified),-47.4%
3,O=C(CCn1[nH]c(=O)c(Cl)c(Cl)c1=O)NNC(=O)C[n+]1ccccc1,34.2%
4,Cc1ccc(S(=O)c2ccccc2[N+](=O)[O-])cc1 (stereo unspecified),22%
5,O=[N+]([O-])c1c(Nc2ccccc2)ncnc1Nc1ccccc1,3.45%
6,CCCCNC(C)(C)CSS(=O)(=O)O,-59.8%
7,O=C1OC(/C=C/c2ccccc2)=NC/1=C\c1ccccc1O,23.4%
8,CC(O)CCNc1nnc2c3ccccc3n(C)c2n1 (stereo unspecified),44.2%
9,CC(C(=O)O)C(=O)NNc1ccccc1 (stereo unspecified),8.4%
10,CN1CCS(=O)(=O)C2CCCCC2C1=O (stereo unspecified),11.8%
11,Oc1ccccc1C=NCCCN=Cc1ccccc1O,15.5%
12,COc1cccc(C2c3cc4c(cc3OC(C)(O)C2C)OCO4)c1OC (stereo unspecified),13.9%
13,CC1(C)CCCCC1=O,22.1%
14,CCC(O)C(CC)CC (stereo unspecified),17%
15,CCO[Si](C)(CCC#N)OCC,30.9%
16,Cc1cccc(Cl)c1NC1=NCCN1C(=O)CC(=O)c1ccccc1,12.8%
17,CC12C=C[C@]3(CC[C@@H]4[C@@](C)(CO)CCC[C@]4(C)C3CC1)C2 (stereo partly specified),8.25%
18,CC(NC(=O)c1ccccc1)c1ccc[nH]1 (stereo unspecified),-15.2%
19,Cc1cccc(C2=C/C(=C(\SS/C(C(=O)c3ccc(OCC(=O)O)c(Cl)c3Cl)=C3\C=C(c4cccc(C)c4)SS3)C(=O)c3ccc(OCC(=O)O)c(Cl)c3Cl)SS2)c1,1.95%
20,O=S(=O)(/C=C/c1ccc(Cl)cc1Cl)Cc1ccccc1CS(=O)(=O)/C=C/c1ccc(Cl)cc1Cl,-20.8%

row,SMILES,growth inhibition
1,Cc1c2ccccc2c(CN2CC(O)CC2C(=O)O)c2ccccc12 (stereo unspecified),78.5% (active)
2,CC(CCC(=O)O)(CCC(=O)O)[N+](=O)[O-],-6.6%
3,CCCCCCCCCCCCCCCC(=O)NOCc1cscn1,-22.1%
4,COC(=O)c1ccc(C(=O)OC)c(N)c1,-33%
5,CCCCCCN(CCCCCC)CC(O)c1c(Cl)ccc2ccccc12 (stereo unspecified),98.6% (active)
6,CCS(=O)(=O)CCNC(=O)NS(=O)(=O)c1ccc(C)cc1,-1.2%
7,O=C1CN(C=C2C(=O)NC(=O)NC2=O)C(=S)N1,-36.7%
8,NC(=O)c1[nH]c(COCCO)nc1N,-14.9%
9,CC(=O)SC1CC(=O)OC1=O (stereo unspecified),7.8%
10,CSC1NC(c2ccc(Cl)cc2)=C(C#N)C(=O)N1C1OCC(OC(C)=O)C(OC(C)=O)C1OC(C)=O (stereo unspecified),-3.85%
11,Cc1ccc(C)c(NC(=O)NC(C)C)c1,-25.6%
12,Cc1ccc(N=Nc2cc(C)c(N)cc2N)c(S(=O)(=O)O)c1,-38.5%
13,CN(C)CC1CCC(CN(C)C)C1=NO (stereo unspecified),7.4%
14,CC(C)C(=O)NCc1ccccc1Sc1ccccc1CNC(=O)C(C)C,-10%
15,CCOC(=O)N1CN(C(=O)OCC)CN(C(=O)OCC)C1,-7.6%
16,OCC1(CO)CCCO1,5.1%
17,CCCCOP(=O)(OCCCC)/C(C#N)=C/c1ccc(C)o1,-35.4%
18,CN1CCCC2C3=CC=C4CC(O)CCC4(C)C3CCC21C (stereo unspecified),14.5%
19,c1ccc(C(Sc2ncnc3nc[nH]c23)c2ccccc2)cc1,-22.5%
20,C=CCOc1ccc2cc(Br)ccc2c1,-24.1%
